Assay results from PubChem BioAssay (EPA / NIEHS).
Activity calls are given as the source filed them. How the source made its calls: active means hit-call score of the fitted dose curve at least 0.9, where 1 is the maximum; inactive means score below 0.9.

read-out: Urokinase-type plasminogen activator receptor (uPAR), PLAUR (gene 5329); assay: BSK_BE3C_uPAR: BioMAP Diversity Plus: BE3C Assay for Urokinase-type plasminogen activator receptor (uPAR) Biomarker Activity (AID 2283039); conditions: primary human bronchial epithelial cells; actives raise or lower the signal;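 on outcome: uPAR protein level measured by ELISA on the cells; cells exposed to compound for one day before measurement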
Procedure, shortened: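 ELISA readout of uPAR on human lung primary bronchial epithelial cells, 24 h post-dosing. Bidirectional curve fit relative to DMSO vehicle baseline; gain or loss of signal both scored.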

Row | Structure (SMILES) | outcome | AC50
1 | CCCCC(CC)CO (stereo not given) | inactive | –
2 | CC(=O)O[C@]1(C(C)=O)CC[C@H]2[C@@H]3C=C(Cl)C4=CC(=O)[C@@H]5C[C@@H]5[C@]4(C)[C@H]3CC[C@@]21C | – | 32.4 µM (active)
3 | COc1ccc(OC(F)(F)F)cc1CN[C@H]1CCCN[C@H]1c1ccccc1 | inactive | –
4 | CC(COCC(C)OC(=O)c1ccccc1)OC(=O)c1ccccc1 (stereo not given) | inactive | –
5 | Cc1occc(=O)c1O | inactive | –
6 | O=C(O)c1[nH]n(-c2ccc(S(=O)(=O)O)cc2)c(=O)c1N=Nc1ccc(S(=O)(=O)O)cc1 | inactive | –

read-out: Interleukin-6 (IL6), IL6 (gene 3569); assay: BSK_CASM3C_IL6: BioMAP Diversity Plus: CASM3C Assay for Interleukin-6 (IL6) Biomarker Activity for (AID 2283040); conditions: primary human coronary artery smooth muscle cells; actives raise or lower the signal

Row | Structure (SMILES) | outcome | AC50
7 | CS(=O)(=O)c1ccc([C@@H](C[C@H]2CCC(=O)C2)C(=O)Nc2cnccn2)cc1Cl | inactive | –
8 | O=C(O)CN(CC(=O)O)CC(=O)O | inactive | –
9 | CC1(C)C(=O)NC(=O)N1CO | inactive | –
10 | CC(C)c1cccc(C(C)C)c1NC(=O)NS(=O)(=O)c1cc(C(C)(C)O)co1 | inactive | –
11 | CCCC(=O)O | inactive | –
12 | C=CCCCCCCCCCCCC | inactive | –
13 | CCCCC(CC)COP(=O)(OCC(CC)CCCC)OCC(CC)CCCC (stereo not given) | inactive | –
14 | NC1CCCCC1 | inactive | –
15 | CC(=O)CC(c1ccccc1)c1c(O)c2ccccc2oc1=O (stereo not given) | inactive | –
16 | C=CCc1ccc(OC)c(OC)c1 | inactive | –
17 | CC(C)OC(=O)C(C)(C)Oc1ccc(C(=O)c2ccc(Cl)cc2)cc1 | inactive | –
18 | CCCCCCCCCC[N+](C)(C)[O-] | inactive | –
19 | CCCCCCCC(=O)OC | inactive | –
20 | Oc1ccc(O)cc1 | inactive | –
21 | CSc1ccc(Oc2ccc(S(N)(=O)=O)cc2CN(C)C)cc1C | inactive | –
22 | CCc1cc(C2=C(C(=O)O)N(c3ccccc3C(F)(F)F)S(=O)(=O)c3ccccc32)cc2c1OCO2 | inactive | –
23 | NCCOCCOCCN | inactive | –
24 | S=c1[nH]c2ccccc2s1 | inactive | –
25 | O=C(N[C@@H](c1ccccc1)[C@@H]1CCCCN1)c1cccc(C(F)(F)F)c1Cl | inactive | –
26 | O=C1CCCCC1 | inactive | –
27 | Cc1ccc(C(C)(C)C)c(O)c1 | inactive | –
28 | CCN(CC)CCOc1ccc(C(=C(Cl)c2ccccc2)c2ccccc2)cc1 | – | 31.6 µM (active)
29 | CC(=O)[C@@]1(O)CC[C@H]2[C@@H]3CCC4=CC(=O)CC[C@]4(C)[C@H]3CC[C@@]21C | – | 29.5 µM (active)
30 | CCCCC(CC)CO (stereo not given) | inactive | –
31 | CC(=O)O[C@]1(C(C)=O)CC[C@H]2[C@@H]3C=C(Cl)C4=CC(=O)[C@@H]5C[C@@H]5[C@]4(C)[C@H]3CC[C@@]21C | inactive | –
32 | COc1ccc(OC(F)(F)F)cc1CN[C@H]1CCCN[C@H]1c1ccccc1 | inactive | –
33 | CC(COCC(C)OC(=O)c1ccccc1)OC(=O)c1ccccc1 (stereo not given) | inactive | –
34 | Cc1occc(=O)c1O | inactive | –
35 | O=C(O)c1[nH]n(-c2ccc(S(=O)(=O)O)cc2)c(=O)c1N=Nc1ccc(S(=O)(=O)O)cc1 | inactive | –
